# Assay results from PubChem BioAssay AID1362 (SRMLSC, 2008).
# Hit rate of the full screen: of about 190,000 compounds, about 4,000 (2.1%) were called active. Cut-off read from the data, not from the text of the source: active = inhibition above about 58%; inactive = the rest, inconclusive results apart; tested in S. cerevisiae. Many of the other results were omitted from the sample, so actives are more common in it than they were.
# Experiment: growth inhibition of WT strain, primary screen, mitochondrial fusion inhibitor project, WT and mutant strains, chemical genetic (AID 1362)
# Conditions: mitochondrial fusion phenotypic screen, at 10 µM
# [1] = WT strain, growth inhibition, stronger effect = higher value
SMILES,inhibition [1],inhibition (mutant strain inhibition) [%]
COc1ccccc1NC(=S)NC(=O)C(C)C,48% (inactive),2.93
Cc1cc(C)c2[nH]c(=O)c(CN(Cc3ccccc3)C(=S)NCCCN(C)C)cc2c1,-2.4% (inactive),16.4
O=C1CN(C(=O)COC(=O)c2cnc(Cl)c(Cl)c2)c2ccccc2N1,-3.97% (inactive),-29.4
COc1cccc(N2CCN(C(=O)Nc3ccc4c(c3)NC(=O)CO4)CC2)c1,43.7% (inactive),41.7
COc1cc(NC(=S)N2CCCC(C)C2)c(OC)cc1Cl (stereo not given),-3.52% (inactive),1.38
O=S(=O)(c1ccc(-c2ccccc2)cc1)N1CCCC1,-9.92% (inactive),-14.9
COc1cccc(/C=N/Nc2cc(C)nc(-c3ccccc3O)n2)c1O,51.6% (inactive),48.3
CCC(=O)Nc1cc(C(F)(F)F)ccc1N1CCCC1,-15.6% (inactive),12.5
COc1cccc(C(=O)N2CCCC(CCC(=O)NCc3ccc(F)c(F)c3)C2)c1 (stereo not given),-18.6% (inactive),0.91
CCO[C@H]1OC(C(=O)N2CCCCCCC2)=C[C@@H](c2ccc(C(F)(F)F)cc2)[C@@H]1CCCO,-11% (inactive),9.51
O=c1c2ccccc2[nH]c(=S)n1CCN1CCC(=C(c2ccc(F)cc2)c2ccc(F)cc2)CC1,77.9% (active),62.2
CN(C)CCN=c1cc(-c2ccccc2)oc2ccc(Cl)cc12,10.8% (inactive),15.6
O=C(NNS(=O)(=O)c1ccc(F)cc1)c1cnccn1,-14.2% (inactive),8.1
Cc1ccc(CN(Cc2cccnc2)C(=S)Nc2cccc(Cl)c2C)cc1,73.9% (active),36.3
OCCCC1CCCCN1Cc1nc(Cc2ccccc2Cl)no1 (stereo not given),-11.6% (inactive),-5.21
COc1ccc(-c2cc(C3CCN(c4ncccc4[N+](=O)[O-])CC3)[nH]n2)cc1,72.2% (active),40.6
c1ccc(-c2cc(N3CCCCC3)c3ccccc3n2)cc1,36.4% (inactive),49.1
O=C(CCCn1c(SCC(=O)c2ccc(F)cc2)nc2ccccc2c1=O)NCc1ccco1,7.88% (inactive),15.5
Cc1noc(C)c1CSCC(=O)Nc1nc2ccc(Oc3ccccc3)cc2s1,71.3% (active),34.8
CCOC(=O)C1(Cc2cccc(OC)c2)CCN(C(C)CC(C)(C)O)CC1 (stereo not given),-0.94% (inactive),20.1

SMILES,inhibition [1],inhibition (mutant strain inhibition) [%]
COc1ccc(NC(=O)C(Br)C(C)C)cc1 (stereo not given),-7.51% (inactive),2.44
Cc1c(CN2CCC(CO)(CCOc3ccccc3)CC2)[nH]c2ccc(Cl)cc12,94.7% (active),93.1
COCCN(C(=O)C(C)C)c1nnc(-c2ccc(C(C)(C)C)cc2)s1,59% (active),10
Cc1ccc(C2C3=C(Nc4[nH]n(-c5ccccc5)c(=O)c42)c2ccccc2C3=O)cc1 (stereo not given),-0.51% (inactive),-6.48
O=[N+]([O-])c1ccc2c(c1)C(N1CCOCC1)/C(=C/C1(O)CCCCC1)O2 (stereo not given),-4.01% (inactive),0.41
Cc1cc(O)c(NC(=O)c2ccc(C)c([N+](=O)[O-])c2)cc1C,-6.28% (inactive),-4.47
CN(C)c1ccc(/C=N/Nc2cc(N3CCOCC3)nc(N3CCOCC3)n2)cc1,2.15% (inactive),-1.62
CSCCC(=O)N1CCCC(CNC(=O)c2ccccc2Cl)C1 (stereo not given),0.33% (inactive),-1.81
CCOCCCNC(=O)C(NC(=O)Cc1c[nH]c2ccccc12)c1ccc(OC)cc1 (stereo not given),-1.73% (inactive),8.23
Cc1ccc(Nc2nnc(SCC(=O)c3cc4ccccc4o3)s2)cc1C,0.56% (inactive),20.2
O=C1c2ccccc2NC(c2ccccc2O)N1NS(=O)(=O)c1ccccc1 (stereo not given),-6.26% (inactive),-11.6
Cc1ccc(CN(Cc2cccnc2)C(=S)Nc2cc(Cl)ccc2C)cc1,65.8% (active),29.6
CS(=O)(=O)n1nc(-c2ccco2)nc1N,-0.21% (inactive),-16.1
CS(=O)(=O)N(Cc1ccccc1Cl)c1ccc(C(=O)NCc2cccnc2)cc1,1.43% (inactive),5.31
COc1ccc(C2CC(=O)Nc3sc(=N)c4c(N)c(C#N)c(N)nc4c32)cc1OC (stereo not given),-16.8% (inactive),-4.44
Clc1ccc(-c2csc(-c3ccncc3)n2)cc1,25.2% (inactive),28.4
CCNC(=S)Nc1cccc(Cl)c1C,12.8% (inactive),23.6
CCOc1cc(NC(=O)CCl)c(OCC)cc1NC(C)=O,-12.2% (inactive),11.6
Cc1ccc(C)c(-n2ccnc2SCC(N)=O)c1,5.62% (inactive),13.6
O=C(Nc1ccccc1)c1nnsc1S(=O)(=O)c1ccc(Cl)cc1,98.5% (active),97.8
